NPC1 promoter act – qHTS Assay for NPC1 Promoter Activators; Huh7 NPC1 promoter luciferase reporter, 24 h; Potency, µM (doses to about 9.22 µM), usual class: activators; actives 2.4% (n = 320,000); AID 485313, 2010; also: nearly all actives have a fitted effect of over 60% in size
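Luminescence from an NPC1 promoter-driven luciferase reporter in stably transfected Huh7 cells was measured after 24 h compound treatment at 37 °C, followed by 10 min ambient incubation with luciferase detection reagent.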
ELG1 genotoxic – qHTS screen for small molecules that induce genotoxicity in human embryonic kidney (HEK293T) cells expressing luciferase-tagged ELG1; HEK293T ELG1-luciferase reporter, luminescence, 16 h; Potency, µM (series often up to 46 µM), most hits filed as activators; actives 1.3% (n = 330,000); also: nearly all actives have a fitted effect of over 60% in size
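Genotoxic stress is detected as increased luminescence from luciferase-tagged ELG1 in HEK293T cells, measured with ONE-Glo after a 16 hr treatment at 37 °C.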
KinaseGlo FLuc – Counterscreen for Luciferase (Kinase-Glo TM) Inhibition | Luciferin 4-monooxygenase (Photuris pensylvanica), Q27757 | Kinase-Glo luciferase, ATP luminescence, 8 min | Potency, µM (titrated, usually from 38.3 µM), usual class: inhibitors | actives 0.28% (n = 200,000) | AID 1379, 2008; also: nearly all actives have a fitted effect of over 60% in size
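Compound is pinned into ATP-containing buffer (10 uM ATP, imidazole pH 7.2, 7 mM MgCl2). Kinase-Glo luciferase reagent is then added. Light output is recorded following an 8-min room-temperature incubation.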
FLuc modulator – qHTS profiling assay for firefly luciferase inhibitor/activator using purifed enzyme and Km concentrations of substrates (counterscreen for miR-21 project); Luciferin 4-monooxygenase (Photinus pyralis), P08659; purified FLuc, Km substrates, luminescence inhibition; Potency, µM (top dose mostly 57.5 µM), actives largely listed as inhibitors; actives 6.9% (n = 360,000); AID 588342, 2011; also: nearly all actives have a fitted effect of over 55% in size
Target sequence (P08659 whole entry, looked up): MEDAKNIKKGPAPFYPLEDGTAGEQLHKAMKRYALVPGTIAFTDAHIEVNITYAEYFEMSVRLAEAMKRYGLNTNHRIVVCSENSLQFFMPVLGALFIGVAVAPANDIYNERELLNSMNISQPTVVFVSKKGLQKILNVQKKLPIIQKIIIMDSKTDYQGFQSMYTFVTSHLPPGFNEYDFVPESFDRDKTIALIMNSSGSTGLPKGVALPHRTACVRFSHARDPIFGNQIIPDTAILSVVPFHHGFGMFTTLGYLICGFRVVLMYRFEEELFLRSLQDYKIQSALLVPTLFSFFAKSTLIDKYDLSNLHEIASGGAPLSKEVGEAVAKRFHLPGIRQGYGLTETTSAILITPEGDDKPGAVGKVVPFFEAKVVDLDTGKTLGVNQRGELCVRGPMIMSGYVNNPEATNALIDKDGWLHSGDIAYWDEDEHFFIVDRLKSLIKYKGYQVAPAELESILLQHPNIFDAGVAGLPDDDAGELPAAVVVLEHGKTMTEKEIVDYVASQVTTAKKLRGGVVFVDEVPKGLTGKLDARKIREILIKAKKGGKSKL
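Purified P. pyralis luciferase (10nM final) with 10uM D-luciferin and 10uM ATP (Km levels) in 50mM Tris acetate pH 7.5, 10mM Mg acetate, 0.01% Tween-20, 0.05% BSA; qHTS 6-point titration, ~60 µM downward; luminescence read.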
SMN2 splice up – qHTS Assay for Enhancers of SMN2 Splice Variant Expression; HEK293 SMN2-luciferase splicing reporter, luminescence, 30-36 h; Potency, µM (doses to about 46.1 µM), actives largely listed as activators; actives 2.8% (n = 210,000); also: nearly all actives have a fitted effect of over 55% in size
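HEK293 cells carry an SMN2 minigene-luciferase reporter in which exon 7 inclusion puts luciferase in frame. Cells were seeded at 2000 cells/well, attached for 10-12 hours, then exposed to compounds for 30-36 hours at 37C before ONE-Glo luminescence.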
Rab9 prom act – qHTS Assay for Rab9 Promoter Activators; AID 485297, 2010; Potency, µM (doses to about 9.22 µM), most hits filed as activators; Huh7 Rab9 promoter-luciferase reporter, luminescence, 24 h; actives 2.8% (n = 320,000); also: nearly all actives have a fitted effect of over 60% in size
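Rab9 promoter-driven luciferase in stably transfected Huh7 cells; 1500 cells/well rested 2 h, exposed to compound in DMSO for 24 h at 37 °C, 5% CO2. Luminescence read 10 min after adding luciferase reagent at ambient temperature.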
Of the large screens only hits and unclear results are named; the others gave an inactive call. In the library only some 7.5% were active in any assay of this set; here they are far more common. Calls follow the shape of the dose curve; as a rule, active = well fitted curve in the direction sought with a large enough effect; inconclusive = small, poorly fitted or top-dose-only effect, or another doubt; inactive = no such curve, though single readings can be large; an effect the other way counts as inactive or inconclusive.

Cn1nccc1C(=O)N/N=C/c1ccccc1[N+](=O)[O-]	NPC1 promoter act 2.51µM, ELG1 genotoxic inconclusive, FLuc modulator 13.5µM, Rab9 prom act 2.82µM (no result: KinaseGlo FLuc, SMN2 splice up)
c1ccc2cc(-c3cc(-c4cc(-c5ccc6ccccc6c5)on4)no3)ccc2c1	SMN2 splice up inconclusive (no result: NPC1 promoter act, ELG1 genotoxic, FLuc modulator, Rab9 prom act)
COc1cccc(N2CCN(C(=O)CN(C)S(=O)(=O)c3ccc4c(c3)c(=O)n(C)c(=O)n4C)CC2)c1	none
CC(C)c1ccc(C(=O)NN2C(=O)C3CCCCC3C2=O)cc1 (stereo not drawn)	NPC1 promoter act 3.5µM, ELG1 genotoxic inconclusive, FLuc modulator 2.1µM, SMN2 splice up 11µM, Rab9 prom act 3.2µM
CC(C)(C)c1ccc(/C=C2\SC(=O)N(CCNC(=O)c3cccc(S(=O)(=O)N4CCOCC4)c3)C2=O)cc1	NPC1 promoter act 0.708µM, ELG1 genotoxic inconclusive, FLuc modulator 0.536µM, Rab9 prom act 0.891µM
Cc1ccc(-c2cc3nc(-c4ccccc4)cc(N)n3n2)cc1	NPC1 promoter act inconclusive, ELG1 genotoxic inconclusive, FLuc modulator inconclusive, SMN2 splice up 7.1µM, Rab9 prom act 1.8µM
Cc1occc1C(=O)N/N=C/c1ccccn1	ELG1 genotoxic inconclusive, KinaseGlo FLuc inconclusive, FLuc modulator inconclusive, Rab9 prom act inconclusive (no result: SMN2 splice up)
COCCNc1c(-c2ccc(OC)c(OC)c2)nc2ccc(Cl)cn12	none (no result: SMN2 splice up)
CC(=O)NC(CSC(CC(=O)c1ccco1)c1ccc(C)cc1)C(=O)O (stereo not drawn)	ELG1 genotoxic inconclusive, FLuc modulator 4.3µM, Rab9 prom act inconclusive
COCCN1C(=O)c2[nH]nc(-c3ccccc3O)c2C1c1ccc(Cl)c(Cl)c1 (stereo not drawn)	none (no result: NPC1 promoter act, ELG1 genotoxic, KinaseGlo FLuc, Rab9 prom act)
O=C(CSc1ccc(-c2ccccc2)nn1)c1ccccc1	NPC1 promoter act inconclusive, ELG1 genotoxic inconclusive, FLuc modulator 17µM, SMN2 splice up inconclusive, Rab9 prom act inconclusive
Brc1ccc(-c2nc(-c3ccccn3)no2)o1	NPC1 promoter act 0.56µM, ELG1 genotoxic inconclusive, KinaseGlo FLuc 13µM, FLuc modulator 1.5µM, SMN2 splice up 2.5µM, Rab9 prom act inconclusive
CCOc1ccc(C(=O)NCc2ccco2)cc1	ELG1 genotoxic inconclusive, FLuc modulator inconclusive
CC(/C=N/NC(=O)CSc1nc2ccccc2n1C)=C\c1ccco1	none
COc1ccc(C(=O)c2oc3ccc(OC)cc3c2N)cc1	NPC1 promoter act 2.82µM, ELG1 genotoxic 13µM, FLuc modulator 7.57µM, SMN2 splice up 14.1µM, Rab9 prom act 2.82µM
Nc1ccc(-c2nc3ccc(-c4nc5ccccc5o4)cc3[nH]2)cc1	FLuc modulator inconclusive
COc1ccc(C2=NN(C(=O)c3cccs3)C(O)(C(F)(F)F)C2)cc1 (stereo not drawn)	FLuc modulator inconclusive
COC(=O)C1=C(CS(=O)(=O)c2ccc(C)cc2C)NC(=O)NC1c1ccc(C)cc1 (stereo not drawn)	none (no result: NPC1 promoter act, ELG1 genotoxic, KinaseGlo FLuc, Rab9 prom act)
Cc1cccc(NC(=O)c2ccc(C(=O)c3ccccc3)o2)c1	ELG1 genotoxic inconclusive, FLuc modulator 8.5µM, SMN2 splice up 16µM, Rab9 prom act inconclusive
Clc1ccccc1/C=N/NC1=Nc2cccc3cccc1c23	NPC1 promoter act inconclusive, ELG1 genotoxic 16µM, FLuc modulator 0.85µM, SMN2 splice up 5.6µM, Rab9 prom act 4.5µM
O=C(Nc1ccc(Cl)cc1C(F)(F)F)C(Sc1cccc[n+]1[O-])c1ccccc1 (stereo not drawn)	SMN2 splice up 5.6µM
CCC(=O)c1ccc(OCc2ccccc2)c(OC)c1	NPC1 promoter act inconclusive, ELG1 genotoxic inconclusive, FLuc modulator inconclusive, SMN2 splice up 14.1µM, Rab9 prom act inconclusive
Cc1ccc2c(c1)c(=O)c1ccccc1n2CCCC(=O)Nc1cc(Cl)ccc1C	none (no result: NPC1 promoter act, ELG1 genotoxic, KinaseGlo FLuc, Rab9 prom act)
COC(=O)CCC(NC(=O)c1cc(-c2ccc3c(c2)OCCO3)oc1C)C(=O)OC (stereo not drawn)	FLuc modulator 17µM
CCC(C)NC(=O)CSc1nc2n[nH]c(C)c2c(=N)n1-c1cc(Cl)ccc1C (stereo not drawn)	none (no result: NPC1 promoter act, ELG1 genotoxic, KinaseGlo FLuc, SMN2 splice up, Rab9 prom act)
COc1ccc(S(=O)(=O)N2CCN(c3ccc(F)cc3)CC2)cc1C(=O)N1CCOCC1	none (no result: KinaseGlo FLuc, SMN2 splice up)
c1ccc(Sc2ncnc3ccccc23)cc1	FLuc modulator 19µM (no result: KinaseGlo FLuc, SMN2 splice up)
c1c2c(cc3sc(N4CCOCC4)nc13)OCO2	NPC1 promoter act 2.82µM, ELG1 genotoxic inconclusive, KinaseGlo FLuc 11.2µM, FLuc modulator 6.01µM, SMN2 splice up 11.2µM, Rab9 prom act 1.12µM
